Measurements reported in PubChem BioAssay.
Results filed as inconclusive are left out. Calls of active or inactive are those of the source.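 Rule for the calls, unless noted: active = normalized viability below 100% at a tested concentration; inactive = the rest.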 Where a SMILES comes first, the peptide text is derived from it. The star is where a group is joined. Cbz = O=C(OCc1ccccc1)*

Columns and labels:
[1] = growth inhibition of DIPG glioma cells, dose response, cell-based, SU-DIPG-XVII, MIPE5.0, CellTiter-Glo, qHTS (AID 1347060; cut-off not given, nearly all actives have AC50 up to about 26 µM;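 for AC50: cells exposed to compound for 48 hours before viability readout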); conditions: SU-DIPG-XVII viability, CellTiter-Glo ATP luminescence
[2] = growth inhibition of DIPG glioma cells, dose response, cell-based, SU-DIPG-XIII, MIPE4.0, CellTiter-Glo, qHTS (AID 1347061; cut-off not given, nearly all actives have AC50 up to about 37 µM;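 note: cells exposed to compound for 48 hours before readout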); conditions: SU-DIPG-XIII viability, CellTiter-Glo ATP luminescence
[3] = ovarian cancer cell viability with rucaparib, profiling panel, oncology-focused library, rucaparib conditional (AID 1508598); conditions: patient-derived ovarian cancer cells, CellTiter-Glo viability, 144 h, stronger effect = lower value
[4] = growth inhibition of DIPG glioma cells, dose response, cell-based, JHH-DIPG-1, MIPE4.0, CellTiter-Glo, qHTS (AID 1347062; cut-off not given, nearly all actives have AC50 up to about 27 µM;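 for AC50: cells exposed to compound for two days before readout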); conditions: JHH-DIPG-1 viability, CellTiter-Glo ATP luminescence
[5] = growth inhibition of DIPG glioma cells, dose response, cell-based, SU-DIPG-IV, MIPE4.0, CellTiter-Glo, qHTS (AID 1347063; cut-off not given, nearly all actives have AC50 up to about 30 µM;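 note: compound exposure lasted 48 hours before the viability readout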); conditions: SU-DIPG-IV viability, CellTiter-Glo ATP luminescence
[6] = growth inhibition of DIPG glioma cells, dose response, cell-based, SU-DIPG-XIII, MIPE5.0, CellTiter-Glo, qHTS (AID 1347064; cut-off not given, nearly all actives have AC50 up to about 23 µM;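 for AC50: cells exposed to compound for 48 hours before the viability read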); conditions: SU-DIPG-XIII viability, CellTiter-Glo ATP luminescence
[7] = viability loss in pontine glioma line – cell-based, SU-DIPG-XXV, MIPE5.0, CellTiter-Glo, qHTS, dose response (AID 1347065; cut-off not given, nearly all actives have AC50 up to about 26 µM;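 note: cells exposed to compound for 48 hours before ATP readout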); conditions: CellTiter-Glo ATP luminescence
[8] = SU-DIPG-VI glioma cell viability, MIPE4.0 library, CellTiter-Glo luminescence, qHTS (AID 1347066; cut-off not given, nearly all actives have AC50 up to about 30 µM;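 note: cells exposed to compound for 48 hours before readout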); conditions: CellTiter-Glo ATP luminescence
[9] = JHH-DIPG-1 glioma cell viability, MIPE5.0 library, CellTiter-Glo luminescence, qHTS (AID 1347067; cut-off not given, nearly all actives have AC50 up to about 26 µM;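 note: cells exposed to compound for 48 hours before readout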); conditions: JHH-DIPG-1 glioma viability, CellTiter-Glo ATP luminescence
[10] = SU-DIPG-XXV glioma cell viability, MIPE5.0 library, qHTS (AID 1347068; cut-off not given, nearly all actives have IC50 up to about 30 µM;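 for IC50: cells exposed to compound for 48 hours before viability readout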)
[11] = sensitizers of A549 cells to miR-34 induction, primary screen, imaging, A549 dox-inducible miR-34, nuclei and caspase counts (AID 1347080;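 active = compounds whose cell count with miR-34 switched on is under 0.7 times the count with it off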); conditions: A549 miR-34 inducible, Hoechst nuclei count, 48 h
[12] = survival rescue of mitochondrial mutant cells in low glucose, primary screen, MELAS cybrids, Rieske KO mouse fibroblasts, CellTiter-Glo (AID 1508586;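 active = mean z-score across replicates of 1.96 or higher in either the MELAS or the Rieske mutant cell line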;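 note: z relative to plate mean and SD of compound and empty wells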)
[13] = modifiers of HSF1 nuclear foci, imaging, Selleck Cancer Library (AID 1347162; in the data active = plate-normalised HSF1 focus index below about 0.46); conditions: human cells, at 10 µM; SSMD: measured here: HSF1 foci SSMD mean; cell count: measured here: cell number; plate-normalised HSF1 focus index: stronger effect = lower value
[14] = at 0.000305 µM, OCI-C5x cells, with rucaparib 10 µM, 100% = cells with rucaparib alone
[15] = at 0.000305 µM, OCI-C5x cells, without rucaparib
[16] = at 0.000305 µM, OCI-P5x cells, with rucaparib 20 µM, 100% = cells with rucaparib alone
[17] = at 0.000305 µM, OCI-P5x cells, without rucaparib
[18] = at 0.00122 µM, OCI-C5x cells, with rucaparib 10 µM, 100% = cells with rucaparib alone
[19] = at 0.00122 µM, OCI-C5x cells, without rucaparib
[20] = at 0.00122 µM, OCI-P5x cells, with rucaparib 20 µM, 100% = cells with rucaparib alone
[21] = at 0.00122 µM, OCI-P5x cells, without rucaparib
[22] = at 0.00488 µM, OCI-C5x cells, with rucaparib 10 µM, 100% = cells with rucaparib alone
[23] = at 0.00488 µM, OCI-C5x cells, without rucaparib
[24] = at 0.00488 µM, OCI-P5x cells, with rucaparib 20 µM, 100% = cells with rucaparib alone
[25] = at 0.00488 µM, OCI-P5x cells, without rucaparib
[26] = at 0.0195 µM, OCI-C5x cells, with rucaparib 10 µM, 100% = cells with rucaparib alone
[27] = at 0.0195 µM, OCI-C5x cells, without rucaparib
[28] = at 0.0195 µM, OCI-P5x cells, with rucaparib 20 µM, 100% = cells with rucaparib alone
[29] = at 0.0195 µM, OCI-P5x cells, without rucaparib
[30] = at 0.0781 µM, OCI-C5x cells, with rucaparib 10 µM, 100% = cells with rucaparib alone
[31] = at 0.0781 µM, OCI-C5x cells, without rucaparib
[32] = at 0.0781 µM, OCI-P5x cells, with rucaparib 20 µM, 100% = cells with rucaparib alone
[33] = at 0.0781 µM, OCI-P5x cells, without rucaparib
[34] = at 0.313 µM, OCI-C5x cells, with rucaparib 10 µM, 100% = cells with rucaparib alone
[35] = at 0.313 µM, OCI-C5x cells, without rucaparib
[36] = at 0.313 µM, OCI-P5x cells, with rucaparib 20 µM, 100% = cells with rucaparib alone
[37] = at 0.313 µM, OCI-P5x cells, without rucaparib
[38] = at 1.25 µM, OCI-C5x cells, with rucaparib 10 µM, 100% = cells with rucaparib alone
[39] = at 1.25 µM, OCI-C5x cells, without rucaparib
[40] = at 1.25 µM, OCI-P5x cells, with rucaparib 20 µM, 100% = cells with rucaparib alone
[41] = at 1.25 µM, OCI-P5x cells, without rucaparib
[42] = at 5 µM, OCI-C5x cells, with rucaparib 10 µM, 100% = cells with rucaparib alone
[43] = at 5 µM, OCI-C5x cells, without rucaparib
[44] = at 5 µM, OCI-P5x cells, with rucaparib 20 µM, 100% = cells with rucaparib alone
[45] = at 5 µM, OCI-P5x cells, without rucaparib
[46] = stronger effect = lower value, cell number ratio, induced over uninduced
[47] = measured here: relative caspase fold change +Dox/-Dox
[48] = measured here: total cells with miR-34 induction, stronger effect = lower value
[49] = measured here: total cells without miR-34 induction
[50] = MELAS cybrid survival, CellTiter-Glo 48 h, stronger effect = higher value
[51] = Rieske KO mouse fibroblast survival, CellTiter-Glo 72 h

## Cc1c(NC(=O)OC[C@@H]2COCCN2)cn2ncnc(Nc3ccc4c(cnn4Cc4cccc(F)c4)c3)c12
[1]
  AC50: 23500 nM (active)
[2]
  outcome: inactive
[3]; [14]
  viability: 137% (inactive)
[3]; [15]
  viability: 137% (inactive)
[3]; [16]
  viability: 115% (inactive)
[3]; [17]
  viability: 112% (inactive)
[3]; [18]
  viability: 131% (inactive)
[3]; [19]
  viability: 144% (inactive)
[3]; [20]
  viability: 114% (inactive)
[3]; [21]
  viability: 111% (inactive)
[3]; [22]
  viability: 117% (inactive)
[3]; [23]
  viability: 132% (inactive)
[3]; [24]
  viability: 109% (inactive)
[3]; [25]
  viability: 96.9% (active)
[3]; [26]
  viability: 119% (inactive)
[3]; [27]
  viability: 133% (inactive)
[3]; [28]
  viability: 109% (inactive)
[3]; [29]
  viability: 98.1% (active)
[3]; [30]
  viability: 116% (inactive)
[3]; [31]
  viability: 139% (inactive)
[3]; [32]
  viability: 111% (inactive)
[3]; [33]
  viability: 98% (active)
[3]; [34]
  viability: 121% (inactive)
[3]; [35]
  viability: 133% (inactive)
[3]; [36]
  viability: 103% (inactive)
[3]; [37]
  viability: 96.4% (active)
[3]; [38]
  viability: 121% (inactive)
[3]; [39]
  viability: 140% (inactive)
[3]; [40]
  viability: 96.9% (active)
[3]; [41]
  viability: 92.8% (active)
[3]; [42]
  viability: 89.2% (active)
[3]; [43]
  viability: 144% (inactive)
[3]; [44]
  viability: 92.1% (active)
[3]; [45]
  viability: 96.9% (active)

## COc1cc(NC(=O)c2ccc(-c3ccc(Cl)cc3)o2)cc(OC)c1
[1]
  outcome: inactive
[4]
  AC50: 935 nM (active)
[5]
  AC50: 6620 nM (active)
[6]
  outcome: inactive
[7]
  outcome: inactive
[8]
  outcome: inactive
[9]
  outcome: inactive
[10]
  outcome: inactive
[11]; [46]
  fold change: 0.861 (inactive)
[11]; [47]
  fold change: 0.756
[11]; [48]
  cell count: 9550
[11]; [49]
  cell count: 11100
[12]; [50]
  z-score: -0.392 (inactive)
[12]; [51]
  z-score: 0.568

## Cc1ccc(NC(=O)C2(c3ccc4c(c3)OC(F)(F)O4)CC2)nc1-c1cccc(C(=O)O)c1
[1]
  outcome: inactive
[4]
  AC50: 83.3 nM (active)
[5]
  AC50: 118 nM (active)
[6]
  outcome: inactive
[7]
  outcome: inactive
[8]
  AC50: 1180 nM (active)
[9]
  outcome: inactive
[10]
  outcome: inactive
[11]; [46]
  fold change: 0.92 (inactive)
[11]; [47]
  fold change: 0.757
[11]; [48]
  cell count: 8150
[11]; [49]
  cell count: 8860
[12]; [50]
  z-score: -0.25 (inactive)
[12]; [51]
  z-score: -0.226

## O=C(Cc1ccc(-c2ccc(OCCN3CCOCC3)cc2)cn1)NCc1ccccc1
[1]
  AC50: 118 nM (active)
[4]
  AC50: 59 nM (active)
[5]
  AC50: 11.8 nM (active)
[6]
  AC50: 661 nM (active)
[7]
  AC50: 118 nM (active)
[8]
  AC50: 1050 nM (active)
[9]
  AC50: 132 nM (active)
[10]
  IC50: 525 nM (active)
[11]; [46]
  fold change: 1.21 (inactive)
[11]; [47]
  fold change: 0.488
[11]; [48]
  cell count: 1530
[11]; [49]
  cell count: 1260
[13]
  SSMD: 2.71
  cell count: 6240
  plate-normalised HSF1 focus index: 1.14 (inactive)
[12]; [50]
  z-score: 1.14 (inactive)
[12]; [51]
  z-score: -0.489
[3]; [14]
  viability: 106% (inactive)
[3]; [15]
  viability: 114% (inactive)
[3]; [16]
  viability: 109% (inactive)
[3]; [17]
  viability: 106% (inactive)
[3]; [18]
  viability: 111% (inactive)
[3]; [19]
  viability: 124% (inactive)
[3]; [20]
  viability: 108% (inactive)
[3]; [21]
  viability: 108% (inactive)
[3]; [22]
  viability: 112% (inactive)
[3]; [23]
  viability: 109% (inactive)
[3]; [24]
  viability: 105% (inactive)
[3]; [25]
  viability: 96.7% (active)
[3]; [26]
  viability: 101% (inactive)
[3]; [27]
  viability: 58.9% (active)
[3]; [28]
  viability: 85.3% (active)
[3]; [29]
  viability: 29.6% (active)
[3]; [30]
  viability: 62.9% (active)
[3]; [31]
  viability: 50.7% (active)
[3]; [32]
  viability: 69.5% (active)
[3]; [33]
  viability: 23.9% (active)
[3]; [34]
  viability: 40.7% (active)
[3]; [35]
  viability: 33.9% (active)
[3]; [36]
  viability: 58.7% (active)
[3]; [37]
  viability: 18.5% (active)
[3]; [38]
  viability: 46.4% (active)
[3]; [39]
  viability: 34.1% (active)
[3]; [40]
  viability: 58.9% (active)
[3]; [41]
  viability: 17.4% (active)
[3]; [42]
  viability: 50.3% (active)
[3]; [43]
  viability: 32.6% (active)
[3]; [44]
  viability: 49.4% (active)
[3]; [45]
  viability: 15.3% (active)

## COC(=O)Nc1ccc(-c2nc(N3CCOCC3)c3cnn(C4CCN(Cc5cccnc5)CC4)c3n2)cc1
[1]
  AC50: 5250 nM (active)
[4]
  AC50: 6620 nM (active)
[5]
  AC50: 235 nM (active)
[6]
  AC50: 6610 nM (active)
[7]
  AC50: 1480 nM (active)
[8]
  AC50: 14800 nM (active)
[9]
  AC50: 6610 nM (active)
[10]
  IC50: 13200 nM (active)

## C/C(=N\NC(=S)N1CCC1)c1ccccn1
[1]
  AC50: 9.34 nM (active)
[4]
  AC50: 1480 nM (active)
[5]
  AC50: 10.5 nM (active)
[6]
  AC50: 23.5 nM (active)
[7]
  AC50: 13.2 nM (active)
[8]
  AC50: 9350 nM (active)

## Cc1cnc(Nc2cccc(CN3CCOCC3)c2)nc1Nc1cccc(S(=O)(=O)NC(C)(C)C)c1
[1]
  AC50: 332 nM (active)
[4]
  AC50: 7430 nM (active)
[5]
  AC50: 5260 nM (active)
[6]
  AC50: 2950 nM (active)
[7]
  AC50: 1180 nM (active)
[8]
  AC50: 14800 nM (active)
[9]
  AC50: 2350 nM (active)

## CC(/C=C1\SC(=S)N(CC(=O)O)C1=O)=C\c1ccccc1
[1]
  outcome: inactive
[4]
  outcome: inactive
[5]
  outcome: inactive
[6]
  outcome: inactive
[7]
  outcome: inactive
[8]
  outcome: inactive
[9]
  outcome: inactive

## CC(C)C[C@@H](C=O)NC(=O)[C@H](CC(C)C)NC(=O)[C@H](CC(C)C)NC(=O)OCc1ccccc1 (Cbz-Leu-Leu-Leu-aldehyde)
[1]
  AC50: 468 nM (active)
[4]
  AC50: 166 nM (active)
[5]
  AC50: 148 nM (active)
[6]
  AC50: 59 nM (active)
[7]
  AC50: 148 nM (active)
[8]
  AC50: 296 nM (active)
[9]
  AC50: 468 nM (active)
[10]
  IC50: 263 nM (active)
[11]; [46]
  fold change: 1.07 (inactive)
[11]; [47]
  fold change: 1.23
[11]; [48]
  cell count: 638
[11]; [49]
  cell count: 595
[13]
  SSMD: 7.09
  cell count: 6800
  plate-normalised HSF1 focus index: 1.43 (inactive)
